The results in this text go back to ChEMBL document CHEMBL4513216, “Probing the Open Global Health Chemical Diversity Library for Multistage-Active Starting Points for Next-Generation Antimalarials” (ACS Infect Dis, 2020).

Hit rate of the full screen: of about 69,000 compounds, about 8,600 (12%) showed an effect of 50% or more. The sample as a whole holds a higher share of strong results than the screen did.

This test has as its system Plasmodium berghei. Description: Screen against P. berghei liver stage (PbLuc), transformed with Luciferase, at 10uM. Type of test: functional, HepG2. As to conditions: tested at 10 uM.
Regarding `CCC(CN1CCCC1)n1cncc1-c1cnn(-c2ccccc2)c1` (stereo unspecified), the INHIBITION is recorded as 33.95%.

As to `Cc1ccc(CNC(=O)NCCCO)cc1`, the INHIBITION is recorded as 0.914%.

Consider `CCOCC1CN(C(=O)c2cnoc2C)Cc2cnn(C)c21` (stereo unspecified), for which the INHIBITION is -11.2%.

With `CCC(=O)N1CCC(n2cc(C(C)(C)O)nn2)CC1`, the INHIBITION amounted to 42.1%.

As for `Cc1nc(O)cc([C@@H]2CN(S(=O)(=O)N(C)C)C[C@H]2c2ccccc2F)n1`, the INHIBITION is recorded as -6.15%.

For `COC(=O)C(NC(=O)C1CCCC1)c1cc(F)ccc1F` (stereo unspecified), the INHIBITION is 29.4%.

Regarding `O=S(=O)(Cc1ccccc1)NCc1nnc2n1CCC2`, the INHIBITION was -12.4%.

In the case of `Cc1cccc(C)c1NCc1noc(C2CC2)n1`, the INHIBITION is 36.3%.

As for `COc1cc(N2CCC3(CCN(C(=O)c4cccnc4)CC3)C2)ncn1`, the INHIBITION was found to be -3.77%.

Consider `CCc1ccc(N2CCC(NS(=O)(=O)N(CC)CC)CC2)cc1`, for which the INHIBITION is listed as 53.4%.

`Cc1noc(-c2ccnc(Oc3ccccc3CN3CCCCC3)c2)n1`: the INHIBITION was 56.3%.

Turning to `Cc1c[nH]nc1C1CCCN(C(=O)c2c(C)noc2C)C1` (stereo unspecified), the INHIBITION amounted to 23.4%.

Consider `Cc1sc(C(=O)N(C)S(C)(=O)=O)cc1-c1ccc(F)cc1`, for which the INHIBITION is 13.3%.

Consider `CC(NC(=O)CN1CCN(c2ccncc2Cl)CC1)c1ccco1` (stereo unspecified), for which the INHIBITION amounted to 71.3%.

For `CC(=O)c1cc2ncc(C(=O)NC3CCCCC3)cc2[nH]1`, the INHIBITION is given as -25.1%.

Regarding `CC(=O)N1CCC(n2ccc(-c3cnc(N4CCOCC4)nc3)n2)CC1`, the INHIBITION is 17.4%.

As to `CNS(=O)(=O)c1cccc(C(C)NCc2ccccc2OC)c1` (stereo unspecified), the INHIBITION came out at -9.93%.

For `CC(C)Oc1cccc(CNC(=O)N2CCC(N3CC=CC3)C2)c1` (stereo unspecified), the INHIBITION came out at 16.1%.

As to `CN(C)CC(=O)N1Cc2cc(-c3cc[nH]n3)ccc2C1c1cnco1` (stereo unspecified), the INHIBITION worked out at -19.8%.

With `Cc1nn(CN(CC(C)C)C2CC2)c(=O)c2noc(C)c12`, the INHIBITION is -199%.

Turning to `O=C1CC(c2ccc(F)cc2)Cc2[nH]c(=O)c(C(=O)O)cc21` (stereo unspecified), the INHIBITION is on record as -67.9%.

As for `O=C(CS(=O)(=O)Cc1cc(Cl)c2c(c1)OCCCO2)NCC1CC1`, the INHIBITION came out at 60.5%.

In the case of `Cc1nn(C)cc1CN1CCc2nc3sccc3c(=O)n2CC1`, the INHIBITION is given as 30.5%.

In the case of `CCC(NC(=O)C1CC1)c1ccccc1OCC(=O)N1CCCC1` (stereo unspecified), the INHIBITION was 9.47%.

Take `CSC(C)C(=O)N(C)C1CCN(c2ccc(Cl)cc2)CC1` (stereo unspecified): the INHIBITION is 35.5%.

With `CC(=O)N1CCc2c(nc(N(C)C)nc2NCCCn2ccnc2C)C1`, the INHIBITION is reported as 71.3%.

With `Cn1cc(CN2C[C@@H]3COC[C@]3(C(=O)NCCc3ccccc3)C2)cn1`, the INHIBITION was determined as 32.2%.

As for `Cc1oncc1C(=O)N1CCC2(CC1)CC(N1CCOCC1)C2`, the INHIBITION was found to be -15.9%.

Regarding `Cc1ccc(-n2ncc(C(=O)N3CCCC3c3cnn(C)c3)c2C)cc1` (stereo unspecified), the INHIBITION is on record as 2.3%.

For the compound `COCC(=O)N1CCc2cccc(S(=O)(=O)N3CCOCC3)c2C1`, the INHIBITION is on record as 33.9%.

`N#Cc1ccsc1C(=O)N1CCCN(Cc2cscn2)CC1`: the INHIBITION amounted to -14%.

On to `Cc1ccc(CNCc2cccc3cccnc23)c(OC2CCOC2)c1` (stereo unspecified), for which the INHIBITION is recorded as -62.1%.

Regarding `Cc1cc(C(=O)N2CCC3(CC2)CC(c2cccnc2)C(=O)N3C)no1` (stereo unspecified), the INHIBITION came out at -36.5%.

For `O=C(CC1CC1)N1CCC2(COCc3cnc(-c4cccnc4)nc32)C1` (stereo unspecified), the INHIBITION is on record as 42.1%.

As for `Cn1ccc(C2CCCCN2C(=O)c2cccc(Cn3cccn3)c2)n1` (stereo unspecified), the INHIBITION is listed as 15%.

With `CN(C)CCNC(=O)c1sccc1N(C)S(=O)(=O)c1ccc(Cl)cc1`, the INHIBITION is 54%.

`Cc1noc(CCCC(=O)N2CCCCC2CNS(C)(=O)=O)n1` (stereo unspecified): the INHIBITION is reported as 49.7%.

In the case of `CCc1ncc(C(=O)N2C[C@@H](C)O[C@@H](C)C2)cn1`, the INHIBITION turned out to be 24.8%.

Turning to `Cc1cccc(CN2CCc3[nH]nc(C(=O)N4CCOCC4)c3C2)n1`, the INHIBITION was found to be 65.9%.

Consider `CC(C)Oc1ncccc1CNC(=O)c1cc(C2CC2)on1`, for which the INHIBITION came out at 11.9%.

On to `COc1cc(S(=O)(=O)N2CCc3ccc(F)cc32)cc(C(=O)O)c1OC`, for which the INHIBITION worked out at 42.9%.

`CC(C)c1n[nH]c(C2CN(C(=O)c3cc4c(s3)CCC4)CCO2)n1` (stereo unspecified): the INHIBITION amounted to 52.3%.

As to `O=S1(=O)NC2(CCCN(Cc3ccc(F)cc3)C2)COc2ccccc21` (stereo unspecified), the INHIBITION worked out at 0.207%.

Regarding `CC(=O)N1CCN(CC(N)=O)CC(COc2ccccc2)C1` (stereo unspecified), the INHIBITION stood at -17.7%.

As to `Cc1nc2cc(=O)[nH]n2c(C)c1CC(=O)Nc1cn[nH]c1`, the INHIBITION worked out at 53.9%.

As to `CCC(C)Oc1ccccc1Cn1cc2[nH]cccc-2c1=O` (stereo unspecified), the INHIBITION was found to be 41.5%.

Regarding `Cc1ccc(-c2noc(C3CCN3C(=O)c3ccc(=O)[nH]n3)n2)s1` (stereo unspecified), the INHIBITION is given as 4.505%.

With `CN(C)c1ncc(-c2cc(C(=O)NCCC#N)n(CC3CC3)c2)cn1`, the INHIBITION came to -2.35%.

As for `O=C(c1cccc(Cn2ccnc2)c1)N1CCCC(n2cccn2)C1` (stereo unspecified), the INHIBITION was found to be 56.55%.

Take `CN(Cc1cnn(C)c1)C(=O)NC1CCN(c2ncccn2)CC1`: the INHIBITION is given as 3.04%.

Consider `COc1cc(N2CC[C@H]3O[C@@H](C(=O)NC4CCCC4)CC[C@H]32)ncn1`, for which the INHIBITION is -5.31%.

On to `Cc1nc(CO[C@H]2CN(C(=O)c3ccc[nH]3)[C@@H]3COC[C@H]23)cs1`, for which the INHIBITION was 13.1%.

For `CCCC(=O)N1CCc2nc3cc(OC)c(OC)cc3c(=O)n2CC1`, the INHIBITION is on record as 44.1%.

With `Cc1c(C)n(-c2ccccn2)c2nc3c(c(N)c12)CCCC3`, the INHIBITION came out at 67.1%.

`Cc1ccccc1-c1csc2c(=O)[nH]c(N3CCCC(C(=O)O)C3)nc12` (stereo unspecified): the INHIBITION came out at 52.5%.

On to `Cc1n[nH]c(C)c1CCC(=O)NCC1(O)CCN(c2ccccn2)C1` (stereo unspecified), for which the INHIBITION is reported as 3.48%.
